Results from PubChem BioAssay.

Biological target: Nuclear receptor coactivator 1 (Homo sapiens) (UniProt Q15788)
Experiment: SRC1 coactivator transcriptional activity inhibitors, confirmation, cell-based, luminescence, quadruplicate (AID 588820);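 further: 0% = DMSO wells and 100% = gossypol 36 µM treated wells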
Settings: HEK293 GAL4-SRC1 luciferase reporter, at 3.6 µM, stronger effect = higher value;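 active means mean inhibition above 46.68%, the untreated control wells mean plus 3 SD; inactive means the rest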

Chain of Nuclear receptor coactivator 1 (Homo sapiens) (Q15788 whole entry, looked up): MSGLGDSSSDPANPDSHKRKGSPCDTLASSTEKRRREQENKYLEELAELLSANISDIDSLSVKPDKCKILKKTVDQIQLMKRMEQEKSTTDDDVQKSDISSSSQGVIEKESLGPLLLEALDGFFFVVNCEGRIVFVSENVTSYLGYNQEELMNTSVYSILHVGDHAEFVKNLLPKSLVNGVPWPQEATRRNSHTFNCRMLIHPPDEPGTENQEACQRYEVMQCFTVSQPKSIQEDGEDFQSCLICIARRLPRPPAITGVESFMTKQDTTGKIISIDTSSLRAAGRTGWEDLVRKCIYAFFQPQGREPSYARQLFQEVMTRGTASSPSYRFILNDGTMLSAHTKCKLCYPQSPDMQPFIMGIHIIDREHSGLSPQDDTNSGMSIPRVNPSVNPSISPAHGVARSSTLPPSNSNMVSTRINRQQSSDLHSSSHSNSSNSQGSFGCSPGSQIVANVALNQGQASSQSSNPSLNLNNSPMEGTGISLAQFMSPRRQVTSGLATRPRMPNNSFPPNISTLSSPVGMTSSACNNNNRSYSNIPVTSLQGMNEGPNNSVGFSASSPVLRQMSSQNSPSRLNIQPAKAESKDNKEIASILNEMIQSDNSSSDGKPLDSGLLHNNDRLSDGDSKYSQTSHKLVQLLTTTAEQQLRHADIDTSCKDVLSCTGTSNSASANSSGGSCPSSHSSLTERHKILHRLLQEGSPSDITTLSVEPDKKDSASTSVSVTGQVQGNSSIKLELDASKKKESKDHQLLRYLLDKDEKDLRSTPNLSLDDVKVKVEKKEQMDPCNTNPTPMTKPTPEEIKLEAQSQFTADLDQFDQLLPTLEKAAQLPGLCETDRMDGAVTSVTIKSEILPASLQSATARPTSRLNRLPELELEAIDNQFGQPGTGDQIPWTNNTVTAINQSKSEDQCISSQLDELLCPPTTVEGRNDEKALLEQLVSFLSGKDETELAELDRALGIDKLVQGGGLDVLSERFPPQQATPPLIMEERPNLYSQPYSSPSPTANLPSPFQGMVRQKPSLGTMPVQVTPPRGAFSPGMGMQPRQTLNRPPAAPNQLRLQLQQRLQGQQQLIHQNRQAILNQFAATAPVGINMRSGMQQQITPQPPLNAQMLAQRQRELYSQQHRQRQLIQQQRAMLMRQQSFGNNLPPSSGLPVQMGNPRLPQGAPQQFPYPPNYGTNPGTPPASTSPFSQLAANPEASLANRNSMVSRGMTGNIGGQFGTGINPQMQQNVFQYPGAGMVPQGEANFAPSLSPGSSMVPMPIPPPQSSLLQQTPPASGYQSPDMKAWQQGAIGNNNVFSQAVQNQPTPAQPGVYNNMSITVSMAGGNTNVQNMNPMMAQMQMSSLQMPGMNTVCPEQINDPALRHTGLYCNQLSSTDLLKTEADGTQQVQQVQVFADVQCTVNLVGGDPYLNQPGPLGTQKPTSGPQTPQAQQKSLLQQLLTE

inhibition, inactive:
CC(C(=O)Nc1ccon1)N1C(=O)c2ccccc2S1(=O)=O (centres undefined) -3.82%
COc1ccc(CN2CCN(C(=O)CCC(=O)Nc3nnc(C(F)(F)F)s3)CC2)cc1F -1.74%
O=[N+]([O-])c1ccc(CSc2ccc(S(=O)(=O)N3CCOCC3)cn2)cc1 -7.09%
c1cncc(CNC2CCCc3ccccc32)c1 (centres undefined) 0.67%
COc1ccccc1N1CCN(C(=O)C2CCN(S(=O)(=O)c3ccc4c(c3)CC(C)N4C(=O)C3CC3)CC2)CC1 (centres undefined) -15.8%
CCOC(=O)c1c(-c2ccccc2)csc1NC(=O)c1nn(CC)cc1Br -4.38%
COc1ccc(CN(C(=O)CSc2nnc(-c3c[nH]c4ccccc34)o2)c2ccc(F)cc2)cc1OC -67.5%
COc1ccccc1/C=C\C(=O)NCC(=O)N/N=C/c1cccc(OC)c1O 26.9%
O=C(NCc1ccncc1)C1CCCN(S(=O)(=O)c2ccc(Br)cc2)C1 (centres undefined) -1.35%
COc1ccc(N(Cc2cc3cc(OC)ccc3[nH]c2=O)S(=O)(=O)c2ccc(NC(C)=O)cc2)cc1 -21.4%
COc1ccc(-c2cc(C(=O)N(C)CC(=O)Nc3cccc(F)c3)c3ccccc3n2)cc1OC -19.1%
CC(C)Cn1c(N)c(C(=O)COC(=O)CC23CC4CC(CC(C4)C2)C3)c(=O)n(C)c1=O 6.72%
COc1ccc(OC)c(NC(=O)c2cc(-c3c(C)cc(C)cc3O)n[nH]2)c1 11.1%
CCc1nnc(NC(=O)CCC(=O)NCc2ccccc2Cl)s1 10.2%
Nc1nc(Cl)nc2ccc(Br)cc12 -6.1%
COc1cccc(C2=CC(=O)CC(C)(C)C2)c1 18.3%
Cc1cc(C)c2nc(NNC(=O)c3ccc(S(=O)(=O)N4CC(C)CC(C)C4)cc3)sc2c1 (centres undefined) 32.4%
CN1C(=O)[C@H](Cc2ccc([N+](=O)[O-])cc2)NC1=S 27.2%
Cn1c2ccccc2c(=O)c2ccc(C#CC3(O)CCCCC3)cc21 -132%
O=C(CNC(=O)Cc1ccccc1)N=Nc1c(O)n(Cc2ccc3c(c2)OCO3)c2ccccc12 3.52%
NC(=O)c1ccc(N2CCN(S(=O)(=O)c3ccccc3)CC2)c([N+](=O)[O-])c1 -20.8%
Cc1cc[n+](CC(=O)Nc2cccc(C)c2)cc1 -8.15%
CCN1CCS/C1=C/C=C/C1=[N+](CC)CCS1 -22.7%
CC(C)(CNC(=O)c1ccc(-c2cccc(C(F)(F)F)c2)o1)N1CCOCC1 -2.1%
CC1CN(c2nc3ccccc3nc2SCC(=O)Nc2cccc(C(F)(F)F)c2)CC(C)O1 (centres undefined) -15.1%
CCCCCC(=O)N1CCN(S(=O)(=O)c2ccc3c(c2)OCCO3)CC1 -2.33%
Clc1ccc(C2NCCc3sccc32)cc1 (centres undefined) -22%
Cc1ccoc1C(=O)NCCNC(=O)c1occc1C -20.6%
COc1cccc(-c2cc(C(=O)Nc3cc(C)n(Cc4ccc(Cl)cc4)n3)no2)c1 1.04%
CC1Cc2ccccc2N1S(=O)(=O)c1cccc(C(=O)N2CCN(c3ncccn3)CC2)c1 (centres undefined) 16.5%
Cc1ccc(NC(=O)c2cnc(N3CCN(c4ccccn4)CC3)c3ccccc23)c(Br)c1 -15.2%
CC1CC(C)CN(c2ncnc3c2cnn3-c2ccc(Cl)cc2)C1 (centres undefined) -96.6%
Cc1cccc(Oc2ncnc(N)c2[N+](=O)[O-])c1C -14.1%
Cc1ccccc1C(=O)Nc1cc(NC(=O)c2ccccc2C)cc(C(=O)O)c1 -14.1%
COc1ccc(-n2nc(C(=O)NCC(=O)Nc3cc(OC)c(OC)c(OC)c3)c3ccccc3c2=O)cc1OC -43.4%
N#Cc1ccc(Oc2ccc(C(F)(F)F)cc2NC(=O)c2ccc(F)cc2)cc1 6.71%
S=C1SCN(Cc2ccccn2)CN1Cc1ccco1 -2.15%
COc1cc(S(=O)(=O)NCc2ccccc2Cl)ccc1-n1cnnn1 -9.68%
Cc1ccc(-n2c(C)nn(CC3CC3)c2=O)cc1 2.58%
